Inhibition data for two molecules are collected here from ChEMBL document CHEMBL1961873, “Compounds: GSK PKIS; Assays: Nanosyn kinase panel” (2012).

SMILES strings stand for the structures.

Assay [1] has as its target T1, Inhibitor of nuclear factor kappa-B kinase subunit epsilon (Homo sapiens) (UniProt Q14164).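 Further: reported values are averaged percent inhibition figures against human IKKε.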
T1 sequence (whole entry): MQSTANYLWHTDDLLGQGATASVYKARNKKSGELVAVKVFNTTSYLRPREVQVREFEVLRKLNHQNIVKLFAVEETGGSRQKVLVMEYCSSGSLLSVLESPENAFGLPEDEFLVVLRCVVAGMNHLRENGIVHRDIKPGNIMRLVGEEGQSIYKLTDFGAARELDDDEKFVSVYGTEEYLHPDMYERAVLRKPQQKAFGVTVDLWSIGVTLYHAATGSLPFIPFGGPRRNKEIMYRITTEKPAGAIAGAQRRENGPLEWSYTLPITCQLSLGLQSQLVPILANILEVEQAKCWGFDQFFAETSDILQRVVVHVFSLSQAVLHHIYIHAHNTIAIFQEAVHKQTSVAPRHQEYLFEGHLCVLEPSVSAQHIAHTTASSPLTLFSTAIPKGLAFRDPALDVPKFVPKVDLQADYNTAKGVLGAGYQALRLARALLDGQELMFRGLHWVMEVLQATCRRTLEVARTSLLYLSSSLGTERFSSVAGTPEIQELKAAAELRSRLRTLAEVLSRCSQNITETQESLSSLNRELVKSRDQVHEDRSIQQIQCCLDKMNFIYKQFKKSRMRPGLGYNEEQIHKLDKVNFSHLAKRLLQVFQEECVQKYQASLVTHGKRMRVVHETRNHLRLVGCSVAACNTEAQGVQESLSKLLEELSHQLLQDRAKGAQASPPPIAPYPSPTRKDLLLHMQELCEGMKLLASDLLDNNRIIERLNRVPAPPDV
The conditions noted are these: at 1 µM.

Assay [2] has as its target T2, Serine/threonine-protein kinase Nek1 (Homo sapiens) (UniProt Q96PY6).
T2 sequence (whole entry): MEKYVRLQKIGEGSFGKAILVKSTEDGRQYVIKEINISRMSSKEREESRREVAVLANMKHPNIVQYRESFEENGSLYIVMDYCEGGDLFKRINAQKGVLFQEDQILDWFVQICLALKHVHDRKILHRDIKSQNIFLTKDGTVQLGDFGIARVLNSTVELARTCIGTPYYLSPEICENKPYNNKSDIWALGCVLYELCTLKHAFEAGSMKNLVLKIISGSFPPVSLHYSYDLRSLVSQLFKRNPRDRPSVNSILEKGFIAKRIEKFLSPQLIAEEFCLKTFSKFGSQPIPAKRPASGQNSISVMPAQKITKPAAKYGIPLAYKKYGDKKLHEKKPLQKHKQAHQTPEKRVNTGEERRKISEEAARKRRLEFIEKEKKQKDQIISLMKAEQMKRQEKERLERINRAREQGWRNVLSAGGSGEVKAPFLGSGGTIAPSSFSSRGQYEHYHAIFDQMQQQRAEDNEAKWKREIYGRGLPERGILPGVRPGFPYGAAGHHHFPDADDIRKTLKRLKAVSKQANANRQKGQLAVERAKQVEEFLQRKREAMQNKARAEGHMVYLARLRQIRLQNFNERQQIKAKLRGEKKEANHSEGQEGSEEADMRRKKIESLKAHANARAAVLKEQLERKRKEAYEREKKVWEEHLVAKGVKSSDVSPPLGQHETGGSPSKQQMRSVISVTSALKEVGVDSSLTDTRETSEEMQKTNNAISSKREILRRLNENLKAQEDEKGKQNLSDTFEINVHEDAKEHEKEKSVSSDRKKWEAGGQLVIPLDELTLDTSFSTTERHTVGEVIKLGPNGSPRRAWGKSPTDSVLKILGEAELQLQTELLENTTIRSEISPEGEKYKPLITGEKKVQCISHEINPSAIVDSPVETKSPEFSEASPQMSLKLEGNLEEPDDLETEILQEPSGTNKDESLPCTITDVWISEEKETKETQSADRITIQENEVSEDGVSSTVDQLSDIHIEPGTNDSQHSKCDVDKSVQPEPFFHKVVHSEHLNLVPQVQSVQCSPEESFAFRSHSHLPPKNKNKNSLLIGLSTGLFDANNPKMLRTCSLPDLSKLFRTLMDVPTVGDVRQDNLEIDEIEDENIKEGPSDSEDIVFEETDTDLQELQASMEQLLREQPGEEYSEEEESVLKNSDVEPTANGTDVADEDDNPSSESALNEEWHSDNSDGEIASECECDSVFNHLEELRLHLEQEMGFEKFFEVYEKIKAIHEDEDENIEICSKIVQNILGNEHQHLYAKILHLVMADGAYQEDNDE
The conditions noted are these: at 0.1 µM.

In assay [3] the target is T2, Serine/threonine-protein kinase Nek1 (Homo sapiens). Conditions: at 1 µM.
The target of assay [4] is T3, Serine/threonine-protein kinase Nek2 (Homo sapiens) (UniProt P51955).
T3 sequence (whole entry): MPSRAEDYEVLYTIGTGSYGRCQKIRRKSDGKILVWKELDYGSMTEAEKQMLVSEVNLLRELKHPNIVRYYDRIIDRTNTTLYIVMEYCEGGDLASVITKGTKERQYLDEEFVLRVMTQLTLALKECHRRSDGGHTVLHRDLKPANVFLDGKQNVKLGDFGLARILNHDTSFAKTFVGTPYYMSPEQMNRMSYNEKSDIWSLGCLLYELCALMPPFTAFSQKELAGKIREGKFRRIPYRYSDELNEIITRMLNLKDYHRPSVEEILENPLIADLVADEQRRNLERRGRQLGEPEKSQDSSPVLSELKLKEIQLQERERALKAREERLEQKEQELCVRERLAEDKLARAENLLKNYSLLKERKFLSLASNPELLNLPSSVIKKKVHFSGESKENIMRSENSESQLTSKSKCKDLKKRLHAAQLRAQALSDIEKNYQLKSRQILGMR
The conditions noted are these: at 0.1 µM.

For assay [5], the target named is T3, Serine/threonine-protein kinase Nek2 (Homo sapiens). Conditions: at 1 µM.
Assay [6] concerns the target Serine/threonine-protein kinase Nek6 (Homo sapiens) (UniProt Q9HC98). The conditions noted are these: at 0.1 µM.
Assay [7] has the same target. Conditions: at 1 µM.
Assay [8] has as its target Serine/threonine-protein kinase Nek7 (Homo sapiens) (UniProt Q8TDX7). The conditions noted are these: at 0.1 µM.
Assay [9] has the same target. The conditions noted are these: at 1 µM.
For assay [10], the target named is T4, Serine/threonine-protein kinase Nek9 (Homo sapiens) (UniProt Q8TD19).
T4 sequence (whole entry): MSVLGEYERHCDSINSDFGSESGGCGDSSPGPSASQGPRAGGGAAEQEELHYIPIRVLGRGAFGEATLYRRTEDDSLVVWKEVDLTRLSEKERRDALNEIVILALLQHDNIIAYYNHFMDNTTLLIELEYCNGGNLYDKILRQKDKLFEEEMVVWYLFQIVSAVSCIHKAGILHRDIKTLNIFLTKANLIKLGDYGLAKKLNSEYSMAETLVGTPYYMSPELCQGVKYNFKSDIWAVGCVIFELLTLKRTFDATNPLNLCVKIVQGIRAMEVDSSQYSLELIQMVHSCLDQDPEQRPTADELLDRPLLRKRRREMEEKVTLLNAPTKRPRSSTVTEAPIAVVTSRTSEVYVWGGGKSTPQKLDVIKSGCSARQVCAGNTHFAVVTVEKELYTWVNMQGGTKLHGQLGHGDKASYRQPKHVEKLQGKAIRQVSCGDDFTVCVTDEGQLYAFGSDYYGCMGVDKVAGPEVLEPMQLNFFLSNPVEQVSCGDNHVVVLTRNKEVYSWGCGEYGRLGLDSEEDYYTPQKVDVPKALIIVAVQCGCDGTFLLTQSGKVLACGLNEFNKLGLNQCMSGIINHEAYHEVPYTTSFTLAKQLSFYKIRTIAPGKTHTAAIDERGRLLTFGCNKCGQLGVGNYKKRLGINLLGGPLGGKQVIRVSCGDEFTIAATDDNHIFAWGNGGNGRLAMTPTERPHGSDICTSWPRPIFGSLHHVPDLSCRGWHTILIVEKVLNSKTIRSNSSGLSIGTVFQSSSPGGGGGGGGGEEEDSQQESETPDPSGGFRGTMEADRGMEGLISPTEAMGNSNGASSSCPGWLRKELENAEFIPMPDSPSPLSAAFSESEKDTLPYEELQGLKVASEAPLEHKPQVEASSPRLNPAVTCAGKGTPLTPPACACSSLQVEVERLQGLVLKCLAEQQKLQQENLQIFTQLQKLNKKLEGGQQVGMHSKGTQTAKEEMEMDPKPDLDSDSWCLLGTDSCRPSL
The conditions noted are these: at 0.1 µM.

For assay [11], the target named is T4, Serine/threonine-protein kinase Nek9 (Homo sapiens). The conditions noted are these: at 1 µM.
Assay [12] addresses Serine/threonine-protein kinase PLK1 (Homo sapiens) (UniProt P53350). Conditions: at 0.1 µM.
Assay [13] shares this target. The conditions noted are these: at 1 µM.
For assay [14], the target named is T5, Dual specificity protein kinase TTK (Homo sapiens) (UniProt P33981).
T5 sequence (whole entry): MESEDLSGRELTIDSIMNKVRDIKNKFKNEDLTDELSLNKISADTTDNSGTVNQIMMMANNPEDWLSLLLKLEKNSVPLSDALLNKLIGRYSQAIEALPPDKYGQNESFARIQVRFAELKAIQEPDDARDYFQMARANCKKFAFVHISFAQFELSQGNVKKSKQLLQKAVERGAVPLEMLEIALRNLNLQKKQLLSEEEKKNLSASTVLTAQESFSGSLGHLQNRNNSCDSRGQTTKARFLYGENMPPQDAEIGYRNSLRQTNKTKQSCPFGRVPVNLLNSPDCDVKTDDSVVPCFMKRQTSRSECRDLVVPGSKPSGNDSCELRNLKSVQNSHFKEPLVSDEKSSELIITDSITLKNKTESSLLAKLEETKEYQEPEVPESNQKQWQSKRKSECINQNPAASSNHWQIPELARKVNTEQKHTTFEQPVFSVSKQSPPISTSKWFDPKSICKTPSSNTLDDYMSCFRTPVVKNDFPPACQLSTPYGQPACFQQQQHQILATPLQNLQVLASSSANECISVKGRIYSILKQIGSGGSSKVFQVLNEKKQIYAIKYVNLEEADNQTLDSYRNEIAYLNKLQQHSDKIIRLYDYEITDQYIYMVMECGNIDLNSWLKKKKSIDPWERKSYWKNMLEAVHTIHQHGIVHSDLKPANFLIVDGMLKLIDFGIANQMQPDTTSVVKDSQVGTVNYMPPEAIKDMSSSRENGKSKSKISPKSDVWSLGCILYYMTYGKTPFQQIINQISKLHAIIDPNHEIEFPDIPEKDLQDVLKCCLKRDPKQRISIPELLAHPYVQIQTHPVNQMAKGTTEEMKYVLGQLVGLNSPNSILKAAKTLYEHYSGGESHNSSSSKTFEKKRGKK
The conditions noted are these: at 0.1 µM.

Assay [15] concerns T6, Receptor-type tyrosine-protein kinase FLT3 (Homo sapiens), P36888 [D835Y].
T6 sequence (whole entry): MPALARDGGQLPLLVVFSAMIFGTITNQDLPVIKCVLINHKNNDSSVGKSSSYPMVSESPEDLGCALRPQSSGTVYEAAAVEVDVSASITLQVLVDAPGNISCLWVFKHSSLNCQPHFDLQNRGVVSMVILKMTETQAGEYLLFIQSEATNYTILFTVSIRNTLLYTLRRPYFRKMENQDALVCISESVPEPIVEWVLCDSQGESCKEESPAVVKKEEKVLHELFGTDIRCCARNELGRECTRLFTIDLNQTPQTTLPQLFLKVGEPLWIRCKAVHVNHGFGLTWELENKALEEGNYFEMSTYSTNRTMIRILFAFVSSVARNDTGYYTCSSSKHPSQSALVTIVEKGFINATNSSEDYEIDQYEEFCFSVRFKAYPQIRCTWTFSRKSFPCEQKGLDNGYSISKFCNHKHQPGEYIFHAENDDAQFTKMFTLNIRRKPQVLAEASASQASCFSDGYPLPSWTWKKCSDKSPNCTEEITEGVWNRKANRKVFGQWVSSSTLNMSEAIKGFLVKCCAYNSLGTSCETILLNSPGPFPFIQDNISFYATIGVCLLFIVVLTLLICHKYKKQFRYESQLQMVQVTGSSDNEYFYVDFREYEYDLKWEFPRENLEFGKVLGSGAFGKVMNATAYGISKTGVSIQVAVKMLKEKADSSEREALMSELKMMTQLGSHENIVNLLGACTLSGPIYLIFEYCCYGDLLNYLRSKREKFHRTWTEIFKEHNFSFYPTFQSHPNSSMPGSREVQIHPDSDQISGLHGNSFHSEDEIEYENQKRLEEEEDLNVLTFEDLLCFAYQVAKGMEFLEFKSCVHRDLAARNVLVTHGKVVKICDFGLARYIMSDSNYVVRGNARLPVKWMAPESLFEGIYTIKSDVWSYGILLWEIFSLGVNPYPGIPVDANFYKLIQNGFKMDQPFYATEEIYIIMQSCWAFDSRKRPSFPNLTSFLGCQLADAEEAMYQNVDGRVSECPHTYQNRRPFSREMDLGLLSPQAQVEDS
The conditions noted are these: at 1 µM.

Assay [16] deals with Vascular endothelial growth factor receptor 3 (Homo sapiens) (UniProt P35916). Conditions: at 0.1 µM.
Chain of Vascular endothelial growth factor receptor 3 (Homo sapiens) (P35916 whole entry): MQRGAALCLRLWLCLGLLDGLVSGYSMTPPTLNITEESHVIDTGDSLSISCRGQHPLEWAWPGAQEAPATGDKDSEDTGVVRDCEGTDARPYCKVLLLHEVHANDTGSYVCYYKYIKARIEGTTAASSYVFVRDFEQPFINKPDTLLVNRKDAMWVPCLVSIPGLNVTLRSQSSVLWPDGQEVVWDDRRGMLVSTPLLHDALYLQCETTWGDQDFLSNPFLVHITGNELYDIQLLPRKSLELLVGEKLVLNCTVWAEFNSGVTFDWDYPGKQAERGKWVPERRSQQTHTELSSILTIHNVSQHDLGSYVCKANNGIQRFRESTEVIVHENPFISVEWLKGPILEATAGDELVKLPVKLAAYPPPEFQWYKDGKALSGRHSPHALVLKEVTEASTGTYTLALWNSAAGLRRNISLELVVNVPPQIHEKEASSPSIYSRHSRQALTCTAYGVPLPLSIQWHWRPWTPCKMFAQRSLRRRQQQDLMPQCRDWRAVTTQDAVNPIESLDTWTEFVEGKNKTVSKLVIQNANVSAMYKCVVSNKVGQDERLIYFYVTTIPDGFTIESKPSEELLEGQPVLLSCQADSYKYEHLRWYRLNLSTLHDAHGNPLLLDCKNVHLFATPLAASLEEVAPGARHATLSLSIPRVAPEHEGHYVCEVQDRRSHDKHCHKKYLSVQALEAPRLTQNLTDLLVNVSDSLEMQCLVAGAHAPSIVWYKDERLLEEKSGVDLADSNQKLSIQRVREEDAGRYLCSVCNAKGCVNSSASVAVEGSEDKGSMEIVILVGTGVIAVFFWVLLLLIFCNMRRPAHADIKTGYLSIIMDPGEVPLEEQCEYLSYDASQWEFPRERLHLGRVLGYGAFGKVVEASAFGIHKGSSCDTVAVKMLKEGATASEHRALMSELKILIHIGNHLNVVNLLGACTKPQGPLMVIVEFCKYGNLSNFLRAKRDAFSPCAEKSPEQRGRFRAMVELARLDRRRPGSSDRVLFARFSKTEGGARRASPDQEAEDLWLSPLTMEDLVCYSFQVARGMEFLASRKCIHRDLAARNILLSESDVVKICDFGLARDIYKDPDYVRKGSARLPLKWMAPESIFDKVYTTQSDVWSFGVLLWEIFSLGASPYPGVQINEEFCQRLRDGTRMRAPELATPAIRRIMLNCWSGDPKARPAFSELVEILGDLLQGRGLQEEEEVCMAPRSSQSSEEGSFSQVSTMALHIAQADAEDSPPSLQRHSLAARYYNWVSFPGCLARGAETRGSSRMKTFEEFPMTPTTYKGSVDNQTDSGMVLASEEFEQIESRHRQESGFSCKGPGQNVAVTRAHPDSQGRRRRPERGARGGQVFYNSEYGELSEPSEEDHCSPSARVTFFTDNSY
Assay [17] shares this target. The conditions noted are these: at 1 µM.
The target in assay [18] is Macrophage colony-stimulating factor 1 receptor (Homo sapiens) (UniProt P07333). The conditions noted are these: at 0.1 µM.
Chain of Macrophage colony-stimulating factor 1 receptor (Homo sapiens) (P07333 whole entry): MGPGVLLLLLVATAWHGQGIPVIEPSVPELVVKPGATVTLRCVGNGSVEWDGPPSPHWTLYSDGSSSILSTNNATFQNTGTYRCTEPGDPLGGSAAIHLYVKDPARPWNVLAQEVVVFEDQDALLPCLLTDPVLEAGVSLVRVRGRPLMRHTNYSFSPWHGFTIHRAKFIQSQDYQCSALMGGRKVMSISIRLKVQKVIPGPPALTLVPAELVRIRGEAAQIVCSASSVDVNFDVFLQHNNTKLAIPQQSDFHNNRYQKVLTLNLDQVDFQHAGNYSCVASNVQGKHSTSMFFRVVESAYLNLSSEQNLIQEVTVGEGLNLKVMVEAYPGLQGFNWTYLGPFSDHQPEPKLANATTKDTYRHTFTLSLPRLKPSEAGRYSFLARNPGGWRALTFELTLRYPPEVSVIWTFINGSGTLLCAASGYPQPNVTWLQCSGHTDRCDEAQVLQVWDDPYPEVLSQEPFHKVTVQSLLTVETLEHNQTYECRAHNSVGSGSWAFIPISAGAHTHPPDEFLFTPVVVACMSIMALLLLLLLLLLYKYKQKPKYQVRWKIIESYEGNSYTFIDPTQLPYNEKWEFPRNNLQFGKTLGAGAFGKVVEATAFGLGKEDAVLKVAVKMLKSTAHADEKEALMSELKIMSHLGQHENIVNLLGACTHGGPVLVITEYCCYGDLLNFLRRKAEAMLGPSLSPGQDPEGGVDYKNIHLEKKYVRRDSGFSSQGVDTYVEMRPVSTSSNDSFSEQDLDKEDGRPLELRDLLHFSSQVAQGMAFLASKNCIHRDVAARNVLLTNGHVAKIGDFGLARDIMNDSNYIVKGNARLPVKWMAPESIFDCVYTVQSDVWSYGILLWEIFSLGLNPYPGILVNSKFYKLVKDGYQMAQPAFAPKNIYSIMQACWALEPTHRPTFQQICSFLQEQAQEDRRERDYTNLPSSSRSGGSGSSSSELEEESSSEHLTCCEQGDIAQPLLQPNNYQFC
For assay [19] the target is unchanged. The conditions noted are these: at 1 µM.
The target in assay [20] is Tyrosine-protein kinase Fyn (Homo sapiens) (UniProt P06241). Conditions: at 0.1 µM.
Chain of Tyrosine-protein kinase Fyn (Homo sapiens) (P06241 2-537 limits assumed): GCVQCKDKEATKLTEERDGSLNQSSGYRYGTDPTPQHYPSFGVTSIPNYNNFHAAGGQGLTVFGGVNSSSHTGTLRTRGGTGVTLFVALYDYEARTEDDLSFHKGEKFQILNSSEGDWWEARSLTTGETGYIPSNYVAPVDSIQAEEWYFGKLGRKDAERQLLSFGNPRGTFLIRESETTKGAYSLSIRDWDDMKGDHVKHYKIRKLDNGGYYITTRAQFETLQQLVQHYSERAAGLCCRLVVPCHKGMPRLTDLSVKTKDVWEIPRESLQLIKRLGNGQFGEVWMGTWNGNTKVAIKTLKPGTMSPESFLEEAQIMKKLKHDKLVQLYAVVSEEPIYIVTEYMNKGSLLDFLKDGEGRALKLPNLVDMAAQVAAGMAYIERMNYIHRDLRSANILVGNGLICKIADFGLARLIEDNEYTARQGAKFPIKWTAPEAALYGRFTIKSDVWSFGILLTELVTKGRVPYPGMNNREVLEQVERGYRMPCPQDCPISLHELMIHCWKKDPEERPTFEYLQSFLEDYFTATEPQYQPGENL

Chain of Serine/threonine-protein kinase Nek7 (Homo sapiens) (Q8TDX7 whole entry, looked up): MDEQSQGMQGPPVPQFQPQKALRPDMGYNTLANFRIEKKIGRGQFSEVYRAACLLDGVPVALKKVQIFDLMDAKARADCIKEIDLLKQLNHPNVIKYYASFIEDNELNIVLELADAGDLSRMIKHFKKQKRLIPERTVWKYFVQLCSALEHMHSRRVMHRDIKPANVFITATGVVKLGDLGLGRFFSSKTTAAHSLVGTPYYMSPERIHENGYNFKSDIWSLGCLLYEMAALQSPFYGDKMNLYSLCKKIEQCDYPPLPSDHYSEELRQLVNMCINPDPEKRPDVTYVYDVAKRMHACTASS
Chain of Serine/threonine-protein kinase Nek6 (Homo sapiens) (Q9HC98 whole entry): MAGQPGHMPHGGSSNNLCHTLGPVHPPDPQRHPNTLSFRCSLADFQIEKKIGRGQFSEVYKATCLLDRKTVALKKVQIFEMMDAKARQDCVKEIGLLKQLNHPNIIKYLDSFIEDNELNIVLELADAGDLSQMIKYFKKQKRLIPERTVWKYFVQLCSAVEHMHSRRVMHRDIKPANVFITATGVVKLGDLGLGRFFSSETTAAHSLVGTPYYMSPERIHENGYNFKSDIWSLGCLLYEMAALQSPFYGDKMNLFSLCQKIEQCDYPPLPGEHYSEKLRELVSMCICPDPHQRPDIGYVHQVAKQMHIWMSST
Chain of Serine/threonine-protein kinase PLK1 (Homo sapiens) (P53350 whole entry): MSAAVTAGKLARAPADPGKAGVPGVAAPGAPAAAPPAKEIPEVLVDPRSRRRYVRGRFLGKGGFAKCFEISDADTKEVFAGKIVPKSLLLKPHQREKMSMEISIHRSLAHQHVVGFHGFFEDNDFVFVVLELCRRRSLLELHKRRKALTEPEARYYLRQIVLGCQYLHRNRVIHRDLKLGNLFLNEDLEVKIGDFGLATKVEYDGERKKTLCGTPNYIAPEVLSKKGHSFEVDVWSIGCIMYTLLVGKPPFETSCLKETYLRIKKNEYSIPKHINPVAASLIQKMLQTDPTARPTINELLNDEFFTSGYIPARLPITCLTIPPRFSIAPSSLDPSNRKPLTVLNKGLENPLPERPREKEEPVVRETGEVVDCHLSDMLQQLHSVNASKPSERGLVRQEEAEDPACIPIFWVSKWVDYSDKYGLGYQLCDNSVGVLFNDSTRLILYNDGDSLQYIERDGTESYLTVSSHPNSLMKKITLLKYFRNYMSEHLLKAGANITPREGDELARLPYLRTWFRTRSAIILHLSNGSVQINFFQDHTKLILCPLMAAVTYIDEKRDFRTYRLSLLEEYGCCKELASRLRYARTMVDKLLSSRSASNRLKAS

In general, inhibition refers to the drop in the measured response relative to a control, in per cent. `N#Cc1cccc(Nc2ncc(-c3ccccc3)o2)c1`: the inhibition stood at 6.35% in assay [1]; 1.6% in assay [2]; 2.44% in assay [3]; 2.51% in assay [4]; 0.06% in [5]; 1.87% in [6]. The inhibition was determined as 5.4% in assay [7]; 2.82% in [8]; 1.01% in assay [9]; 8.32% in [10]; 4.83% in assay [11]; 2.12% in assay [12]. Moreover, the inhibition in [13] was 1.8%; in assay [14], 6.6%; in assay [15], 9.89%; in [16], -0.11%; in assay [17], 3.1%; in [18], 3.05%. The results for the inhibition in [19] and in [20] were 14.6% and 1.43%, respectively.

`COc1cc2c(cc1Nc1nc(Nc3cccc(F)c3C(N)=O)c3cc[nH]c3n1)N(C(=O)CN1CCN(C(C)C)CC1)CC2`: the inhibition in assay [1] worked out at 2.31%; in [2], 2.53%; in assay [3], 6.64%; in [4] it was 2.3%; in assay [5] it was 2.17%; in assay [6], 1.18%. The inhibition in [7] was found to be 1.05%; in [8] it was 3.3%; in assay [9], 6.3%; in assay [10] it was 0.4%; in assay [11], 6.33%; in assay [12] it was 4.96%. For the same molecule, the inhibition is 25.8% in [13]; 11.4% in assay [14]; 2% in assay [15]; -0.29% in assay [16]; 4.32% in [17]; -0.95% in assay [18]. Moreover, the inhibition in [19] was 5.37%; in [20] it was 1.51%.
